# Laboratory results as given in the supplement of paper PMC3334620.
# The full ranking holds about 33,000 sequences; the median of “E-score (-0.5 to 0.5)” is about -0.016, and the highest 2% start at about 0.31. This excerpt belongs to a sample that is enriched for the highest values.
# Target: Cst6 (UniProt P40535)
# Assay: PBM E-score (8-mer binding enrichment) (E-score (-0.5 to 0.5)); higher = stronger / more preferred TF binding
# Conditions: protein concentration: 200 nM; construct: GST-DNA-binding domain
# Outline: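 Full-length yeast transcription factors or their DNA-binding domains, GST-tagged and expressed with PURExpress, were applied at about 100-200 nM to universal all-10-mer Agilent arrays. These arrays had been made double-stranded by primer extension on fresh or once-stripped slides. Detection used fluorescent anti-GST, normalisation used masliner, and E-scores for ungapped eight-base words pooled with reverse complements came from the Universal PBM Analysis Suite.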
# UniProt P40535, sequence (P40535 whole entry): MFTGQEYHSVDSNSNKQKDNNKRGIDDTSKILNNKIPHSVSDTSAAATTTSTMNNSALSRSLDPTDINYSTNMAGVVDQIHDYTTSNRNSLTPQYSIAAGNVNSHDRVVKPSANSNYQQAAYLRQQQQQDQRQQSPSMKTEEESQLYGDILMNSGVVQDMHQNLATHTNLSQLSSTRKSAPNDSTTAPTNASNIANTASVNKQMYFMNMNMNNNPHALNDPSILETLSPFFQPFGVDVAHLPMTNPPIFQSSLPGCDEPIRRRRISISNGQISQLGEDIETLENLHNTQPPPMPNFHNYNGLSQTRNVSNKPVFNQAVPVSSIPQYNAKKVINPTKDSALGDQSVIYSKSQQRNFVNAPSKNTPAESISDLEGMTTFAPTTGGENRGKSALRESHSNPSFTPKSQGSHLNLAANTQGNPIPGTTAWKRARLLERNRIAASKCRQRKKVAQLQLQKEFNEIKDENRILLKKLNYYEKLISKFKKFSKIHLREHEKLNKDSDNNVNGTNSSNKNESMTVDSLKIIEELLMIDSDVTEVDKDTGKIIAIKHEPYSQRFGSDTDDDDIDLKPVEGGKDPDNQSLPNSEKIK
row,Sequence,PBM E-score
1,AAGGGACT,-0.229
2,ATGCATTA,0.255
3,AAACGTAA,0.365
4,ATTGACAG,0.0614
5,CCACACTA,0.149
6,CCGACGTA,0.0226
7,CAAGCGAG,-0.00525
8,GGGATGTA,-0.0844
9,CCTCACCC,0.0853
10,AAATAAAT,0.371
11,TATAAGAA,0.125
12,GGGGAGAA,-0.161
13,AATCATGA,0.338
14,AGAACAAG,0.113
15,CGGGGCTC,-0.307
16,ACAGGCGG,-0.104
17,CGGATGAA,0.127
18,ACTATGTC,0.0789
19,ACGTCAAA,0.389
20,TTCATCAA,0.151
21,AATTATCG,0.316
22,GCAGGAGA,-0.202
23,CGGTGACG,0.476

row,Sequence,PBM E-score
1,CATCTAGA,0.019
2,TGACGAAA,0.477
3,AGGTCAAT,0.0479
4,CTAAAGAG,-0.0139
5,ACGGCATA,0.245
6,ATATGACC,0.108
7,CAACGTAG,0.0788
8,ATACGTAG,0.186
9,AAAGATAA,0.308
10,CGGAGAGC,-0.0924
11,TCGGACAA,0.0914
12,CTACATCA,0.302
13,TGAAGTCA,0.372
14,ACTGACGA,0.201
15,ATAATGAC,0.295
16,AATTACAC,0.116
17,AATCACCA,0.169
18,ACTTAACT,0.0697
19,AGTTACGC,0.0936
20,ATTTTAAA,0.308
21,CCACCCGA,-0.0893
22,CTTCATAA,0.182
23,AGACAAAT,0.159

row,Sequence,PBM E-score
1,ACGACGCG,0.127
2,GAGCCGCA,0.28
3,GGAATGAC,0.255
4,AATGCCGT,0.418
5,CCTCTCCC,-0.367
6,CGGCGTCA,0.34
7,GAGGTGAA,-0.0049
8,GAGGGCTA,-0.27
9,AATATGAC,0.35
10,CAATGATC,0.095
11,ACTATCCG,0.0433
12,AATGATAT,0.322
13,CATTTAAA,0.279
14,CGCGCGAG,0.0316
15,TATTAAAA,0.323
16,ATTTCACG,-0.00077
17,CAAACCAG,-0.0964
18,ACACGTAT,0.238
19,AGACGTAC,-0.0375
20,GTGATAAA,0.201
21,ATTATTTA,0.305
22,GATCATCA,0.163
23,ACACGTAC,-0.0236

row,Sequence,PBM E-score
1,ACCGTTCG,0.0621
2,GTAGGACA,-0.0243
3,AATGATAC,0.316
4,GTATGTCA,0.422
5,CCCACGGG,-0.214
6,ATACGTCG,0.215
7,AAACAAAA,0.219
8,CCCTAACA,0.127
9,CCCATGAC,0.336
10,GTAATTTA,0.333
11,GTGTATGA,0.186
12,CGCTGCAC,-0.0108
13,GATGATGC,0.328
14,AGGGACAT,-0.181
15,AAGTCATC,0.114
16,GGGATTTA,0.00892
17,ACGTAATA,0.482
18,CGGATGAG,-0.135
19,AGTGCAGC,-0.108
20,GTCATGAC,0.374
21,ACTGCGTC,0.147
22,AAGCCTTA,-0.0547
23,ACGGCGAC,0.217

row,Sequence,PBM E-score
1,AGAACAAT,0.25
2,ATATTTAA,0.355
3,ATTATGTG,0.228
4,ATCCTATC,-0.0914
5,GCTACGTA,0.213
6,TTATATAA,0.24
7,CCTAATAA,0.00168
8,CATCGTCC,0.14
9,TTCATAAA,0.212
10,CATAGACC,-0.13
11,AGTGACAT,0.459
12,ATATTCGA,-0.111
13,GAACGTCA,0.442
14,ATAAATAA,0.335
15,GCGTAATA,0.296
16,CGTGACGA,0.386
17,CGAGGACG,-0.269
18,CACGCCGC,0.0528
19,CACATCAC,0.217
20,CGATGTCA,0.319
21,GAAACGCA,0.172
22,CGTCAGAG,0.365
23,GCATATAA,0.166

row,Sequence,PBM E-score
1,AGTAATAG,0.211
2,AGCCGTGC,0.24
3,CATAGTTC,0.0666
4,AGACAACA,0.0611
5,AATGACGG,0.35
6,CAGGCGTC,-0.00038
7,GCGCTGCA,-0.0118
8,AGTACTGC,-0.173
9,AACAAATT,0.32
10,CATTTCCA,0.143
11,CTCATACA,0.116
12,CCCCATTA,-0.257
13,AGGACGCA,-0.209
14,GACGTTAA,0.32
15,CCGTATAA,0.225
16,AAGTAAAT,0.214
17,AGAATGAG,-0.0205
18,GGGTGCCA,-0.137
19,AATGTAAG,0.192
20,GCTAACAC,-0.00396
21,AAGCGTCG,-0.151
22,ACGTATTG,0.238
23,GCGGAAAA,0.17

row,Sequence,PBM E-score
1,AATGATCC,0.026
2,ATCGATAC,0.171
3,CGCTGACG,0.384
4,CAAATTAA,0.224
5,AGGTTGAC,0.0459
6,GGATGCAA,-0.129
7,CAACACGG,0.0445
8,AGATCACT,0.181
9,AATTCGTA,0.252
10,ACACTCCC,-0.177
11,ACTACGTG,-0.0819
12,TCACAGAA,0.133
13,GTTGACGA,0.192
14,ACTGATGA,0.173
15,TATAAATA,0.294
16,GATAATAA,0.098
17,AGTCAAAT,0.0827
18,CCGTAAAG,0.00566
19,CTGTAAGA,0.0332
20,ACGTAAAG,0.306
